# Laboratory results from PubChem BioAssay (EPA / NIEHS).
# Results filed as inconclusive are left out. Active and inactive are the calls of the source. The calls were made as follows: active = hit-call score of the fitted dose curve at least 0.9, where 1 is the maximum; inconclusive = response in the unintended direction; inactive = score below 0.9.
# Target: human Ephrin type-A Receptor 1 (EphA1), EPHA1 (gene 2041) (UniProt P21709)
# Assay: NVS_ENZ_hEphA1: NovaScreen (NVS) Enzymatic Assay for human Ephrin type-A Receptor 1 (EphA1) (AID 2283158);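 also: activity is signal loss versus DMSO meaning EphA1 kinase inhibition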
# Procedure, shortened: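 Chemicals first tested in duplicate at 25 uM against recombinant EphA1 with a fluorescent substrate; those passing threshold went to singleton dose-response topping at 50 uM. Activity read 1 h later as mobility-shift fluorescence, loss of signal relative to DMSO.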
# Sequence of human Ephrin type-A Receptor 1 (EphA1), EPHA1 (gene 2041) (P21709 whole entry, looked up): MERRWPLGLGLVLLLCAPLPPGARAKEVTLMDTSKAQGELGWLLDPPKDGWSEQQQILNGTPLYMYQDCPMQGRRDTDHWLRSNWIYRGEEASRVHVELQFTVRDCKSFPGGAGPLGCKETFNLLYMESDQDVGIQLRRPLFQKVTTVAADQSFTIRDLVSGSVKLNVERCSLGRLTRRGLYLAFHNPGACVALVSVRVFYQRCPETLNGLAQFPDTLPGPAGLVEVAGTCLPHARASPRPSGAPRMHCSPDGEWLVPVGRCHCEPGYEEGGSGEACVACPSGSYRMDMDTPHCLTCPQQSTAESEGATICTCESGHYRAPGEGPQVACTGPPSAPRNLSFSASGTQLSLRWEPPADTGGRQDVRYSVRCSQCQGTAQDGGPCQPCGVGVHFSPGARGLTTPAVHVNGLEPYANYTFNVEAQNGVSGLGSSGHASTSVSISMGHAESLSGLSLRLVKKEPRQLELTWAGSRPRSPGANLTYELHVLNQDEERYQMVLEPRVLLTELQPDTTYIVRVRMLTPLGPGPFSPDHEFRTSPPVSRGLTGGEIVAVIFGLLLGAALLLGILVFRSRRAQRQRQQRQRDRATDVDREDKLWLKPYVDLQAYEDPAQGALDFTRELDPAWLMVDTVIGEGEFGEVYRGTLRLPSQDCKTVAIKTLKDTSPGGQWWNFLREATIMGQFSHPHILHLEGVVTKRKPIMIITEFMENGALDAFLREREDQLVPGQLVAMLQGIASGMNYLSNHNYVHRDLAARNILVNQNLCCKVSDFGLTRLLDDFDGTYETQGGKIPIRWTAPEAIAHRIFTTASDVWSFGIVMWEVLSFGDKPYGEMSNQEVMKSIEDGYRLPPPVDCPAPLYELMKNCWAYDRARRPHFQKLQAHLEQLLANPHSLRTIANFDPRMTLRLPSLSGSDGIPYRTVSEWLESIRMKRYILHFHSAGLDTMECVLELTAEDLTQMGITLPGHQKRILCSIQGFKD
row,Compound,outcome
1,CC1(C)NC(=O)N(c2ccc([N+](=O)[O-])c(C(F)(F)F)c2)C1=O,inactive
2,CCCCCCCCN(C)CCCCCCCC,inactive
3,CC(O)CC(C)(C)O (configuration not stated),inactive
4,CC/C(=C(/CC)c1ccc(O)cc1)c1ccc(O)cc1,inactive
5,Clc1cc(Cl)c2c(c1)N=C1CCCCCN1C2,inactive
6,O=C1O[C@H]([C@@H](O)CO)C(O)=C1O,inactive
7,CCCCCc1ccc(N)cc1,inactive

# Target: human Insulin Receptor (InsR), INSR (gene 3643) (UniProt P06213)
# Sequence (P06213 whole entry, looked up): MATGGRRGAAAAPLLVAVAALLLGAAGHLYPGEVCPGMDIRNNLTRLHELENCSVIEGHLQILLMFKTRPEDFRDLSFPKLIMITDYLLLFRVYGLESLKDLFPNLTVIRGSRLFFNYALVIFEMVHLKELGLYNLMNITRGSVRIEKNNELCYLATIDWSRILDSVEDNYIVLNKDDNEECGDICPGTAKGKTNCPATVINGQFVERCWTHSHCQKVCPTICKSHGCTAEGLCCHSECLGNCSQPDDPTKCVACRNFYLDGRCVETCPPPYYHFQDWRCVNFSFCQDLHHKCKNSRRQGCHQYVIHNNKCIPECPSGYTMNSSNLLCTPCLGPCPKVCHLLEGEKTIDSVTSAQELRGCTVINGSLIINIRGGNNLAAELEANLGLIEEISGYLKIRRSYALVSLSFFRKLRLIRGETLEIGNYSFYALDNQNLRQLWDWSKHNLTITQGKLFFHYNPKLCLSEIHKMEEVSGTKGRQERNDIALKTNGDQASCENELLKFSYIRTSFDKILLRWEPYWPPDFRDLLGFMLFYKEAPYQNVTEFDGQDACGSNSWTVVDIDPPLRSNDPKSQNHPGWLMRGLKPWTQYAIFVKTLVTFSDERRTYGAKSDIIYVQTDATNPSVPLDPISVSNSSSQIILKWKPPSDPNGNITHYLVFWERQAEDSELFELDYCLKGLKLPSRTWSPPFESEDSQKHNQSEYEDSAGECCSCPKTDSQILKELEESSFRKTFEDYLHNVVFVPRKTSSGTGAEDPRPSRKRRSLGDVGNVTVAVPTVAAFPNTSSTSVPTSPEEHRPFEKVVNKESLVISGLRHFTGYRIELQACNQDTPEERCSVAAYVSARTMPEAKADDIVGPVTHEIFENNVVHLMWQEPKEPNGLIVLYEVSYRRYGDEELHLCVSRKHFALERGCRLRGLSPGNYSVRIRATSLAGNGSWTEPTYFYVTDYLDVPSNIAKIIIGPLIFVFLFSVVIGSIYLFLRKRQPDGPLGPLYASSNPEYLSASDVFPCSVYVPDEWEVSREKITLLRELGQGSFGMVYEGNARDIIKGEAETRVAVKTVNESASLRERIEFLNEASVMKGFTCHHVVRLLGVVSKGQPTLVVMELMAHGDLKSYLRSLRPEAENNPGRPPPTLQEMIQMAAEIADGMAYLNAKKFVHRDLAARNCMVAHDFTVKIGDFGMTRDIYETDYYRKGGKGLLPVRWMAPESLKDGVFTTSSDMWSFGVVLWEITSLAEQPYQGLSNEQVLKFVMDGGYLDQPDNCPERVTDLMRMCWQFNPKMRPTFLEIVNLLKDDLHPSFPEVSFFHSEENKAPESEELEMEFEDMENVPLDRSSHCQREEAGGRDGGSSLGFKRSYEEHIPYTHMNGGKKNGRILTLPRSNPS
# Assay: NVS_ENZ_hInsR: NovaScreen (NVS) Enzymatic Assay for human Insulin Receptor (InsR) (AID 2283168)
# Protocol: NVS_ENZ_hInsR is a biochemical, single-readout assay that uses extracted gene-proteins in a cell-free assay. Measurements were taken 1 hour after chemical dosing in a 384-well plate.NVS_ENZ_hInsR is one of one assay component(s) measured or calculated from the NVS_ENZ_hInsR assay. It is designed to make measurements of enzyme activity, a form of enzyme reporter, as detected with fluorescence intensity signals by Fluorescence and electrophoretic mobility shift technology.Data from the assay component NVS_ENZ_hInsR was analyzed into 1 assay endpoint. This assay endpoint, NVS_ENZ_hInsR, was analyzed in the positive analysis fitting direction relative to DMSO as the negative control and baseline of activity. Using a type of enzyme reporter, loss-of-signal activity can be used to understand changes in the enzymatic activity as they relate to the gene INSR. Furthermore, this assay endpoint can be referred to as a primary readout, because this assay has produced multiple assay endpoints where this one serves a enzymatic activity function. To generalize the intended target to other relatable targets, this assay endpoint is annotated to the kinase intended target family, where the subfamily is receptor tyrosine kinase.
# Binding assays used specific radioligands (tritiated, iodinated) with non-radioactive competitive displacement ligands in agonist or antagonist protocols (as indicated) and various reference compounds and inhibitors to titrate specific binding to receptors and transporters. Most enzyme assays (CYPs, kinases, phosphatases, proteases, HDACs) used recombinant protein and specific substrates (fluorescence mostly, some colorimetric and radioactive) and inhibitors, followed by a biochemical separation of substrate and product. All assays for the biochemical HTS were initially run in duplicate at a single concentration (10 uM for CYP450 assays and 25 uM for all others). […]
Compound,AC50,outcome
COc1cc(C(=O)NC2CCN(C)CC2)ccc1Nc1ncc2c(n1)N(C1CCCC1)CC(F)(F)C(=O)N2C,7.46 nM (active),–
OCCO,–,inactive
O=C1O[C@H]([C@@H](O)CO)C(O)=C1O,–,inactive

# Target: human Janus Kinase 2 (Jak2), JAK2 (gene 3717) (UniProt O60674)
# Sequence (O60674 whole entry, looked up): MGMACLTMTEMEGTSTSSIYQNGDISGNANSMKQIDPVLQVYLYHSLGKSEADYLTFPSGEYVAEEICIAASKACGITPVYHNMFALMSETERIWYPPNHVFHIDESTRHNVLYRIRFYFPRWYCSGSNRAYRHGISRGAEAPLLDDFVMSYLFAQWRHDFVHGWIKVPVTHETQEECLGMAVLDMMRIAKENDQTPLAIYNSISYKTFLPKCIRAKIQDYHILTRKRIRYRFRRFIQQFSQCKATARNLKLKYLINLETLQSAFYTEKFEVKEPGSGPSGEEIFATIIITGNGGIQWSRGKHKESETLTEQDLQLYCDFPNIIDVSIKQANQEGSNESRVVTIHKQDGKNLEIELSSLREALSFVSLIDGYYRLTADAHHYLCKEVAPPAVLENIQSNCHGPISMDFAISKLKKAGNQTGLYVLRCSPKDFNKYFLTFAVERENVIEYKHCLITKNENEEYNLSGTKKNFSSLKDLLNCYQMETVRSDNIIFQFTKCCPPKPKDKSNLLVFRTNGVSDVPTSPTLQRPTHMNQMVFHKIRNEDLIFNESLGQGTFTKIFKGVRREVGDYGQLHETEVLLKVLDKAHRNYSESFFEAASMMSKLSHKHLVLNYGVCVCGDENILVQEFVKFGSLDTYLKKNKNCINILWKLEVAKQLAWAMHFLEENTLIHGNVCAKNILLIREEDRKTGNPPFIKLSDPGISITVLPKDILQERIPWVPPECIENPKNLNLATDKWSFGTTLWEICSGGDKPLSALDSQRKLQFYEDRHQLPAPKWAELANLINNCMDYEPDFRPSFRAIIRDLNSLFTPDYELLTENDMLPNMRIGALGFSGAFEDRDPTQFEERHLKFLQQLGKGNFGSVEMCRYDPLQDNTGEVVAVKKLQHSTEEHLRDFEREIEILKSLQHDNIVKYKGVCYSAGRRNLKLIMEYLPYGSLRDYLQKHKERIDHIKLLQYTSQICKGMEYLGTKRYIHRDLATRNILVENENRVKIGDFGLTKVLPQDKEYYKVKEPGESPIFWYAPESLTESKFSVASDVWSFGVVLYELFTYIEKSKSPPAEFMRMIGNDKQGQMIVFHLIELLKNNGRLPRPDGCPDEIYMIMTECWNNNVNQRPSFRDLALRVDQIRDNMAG
# Assay: NVS_ENZ_hJak2: NovaScreen (NVS) Enzymatic Assay for human Janus Kinase 2 (Jak2) (AID 2283169)
# Procedure, shortened: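 Cell-free recombinant human JAK2 enzyme activity assay, fluorescence/electrophoretic mobility shift read 1 h after dosing. Screened in duplicate at 25 uM, then concentration-response up to 50 uM; activity as signal loss relative to DMSO.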
Compound,outcome,AC50
O=C(O)c1ccccc1C(=O)OCc1ccccc1,inactive,–
CC(C)(C)c1csc(-c2cc3cc(OCc4ccccc4CC(=O)O)ccc3o2)n1,–,5.15 nM (active)
O=C(OCCCCCCOC(=O)c1ccccc1)c1ccccc1,inactive,–
CCN(CC)C(=O)c1cc(S(=O)(=O)Cc2ccccc2)c(N2CCC(c3ccccc3)CC2)cc1N(CC)CCN(C)C,inactive,–
CCN(Cc1cccc(S(=O)(=O)O)c1)c1ccc(C(=C2C=CC(=[N+](CC)Cc3cccc(S(=O)(=O)O)c3)C=C2)c2ccccc2S(=O)(=O)[O-])cc1,–,12400 nM (active)
O=C(O)Cc1cc(I)c(Oc2ccc(O)c(I)c2)c(I)c1,inactive,–
CCO[Si](CCCNC(N)=O)(OCC)OCC,inactive,–
